# In paper PMC5540273 (PLoS ONE, 2017):
# Legend:
# Conditions in all cases: concentration: 1 μM, replicates: in singlicate; n = 1
# AMPK-alpha2 = test system: T1, AMPK-alpha2
# T1 construct: gene PRKAA2
# ANKK1 = test system: ANKK1
# ARK5 = test system: T2, ARK5
# T2 construct: gene NUAK1
# ASK1 = test system: T3, ASK1
# T3 construct: gene MAP3K5
# ASK2 = test system: T4, ASK2
# T4 construct: gene MAP3K6
# AURKA = test system: AURKA
# AURKB = test system: AURKB
# AURKC = test system: AURKC
# AXL = test system: AXL
# BIKE = test system: T5, BIKE
# T5 construct: gene BMP2K
# BLK = test system: BLK
# BMPR1A = test system: BMPR1A
# BMPR1B = test system: BMPR1B
# BMPR2 = test system: BMPR2
# BMX = test system: BMX
# BRAF = test system: BRAF
# BRK = test system: T6, BRK
# T6 construct: gene PTK6
# BRSK1 = test system: BRSK1
# BRSK2 = test system: BRSK2
# BTK = test system: BTK
# 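Also: KINOMEscan kinase panel screen.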
Compound,%Inh (AMPK-alpha2) [%],%Inh (ANKK1) [%],%Inh (ARK5) [%],%Inh (ASK1) [%],%Inh (ASK2) [%],%Inh (AURKA) [%],%Inh (AURKB) [%],%Inh (AURKC) [%],%Inh (AXL) [%],%Inh (BIKE) [%],%Inh (BLK) [%],%Inh (BMPR1A) [%],%Inh (BMPR1B) [%],%Inh (BMPR2) [%],%Inh (BMX) [%],%Inh (BRAF) [%],%Inh (BRK) [%],%Inh (BRSK1) [%],%Inh (BRSK2) [%],%Inh (BTK) [%]
Cc1nnc(-c2ccc3occ(-c4ccc(C(C)O)cc4)c3c2)o1 (stereo not drawn),14,3,35,0,11,13,27,23,3,18,2,2,23,2,44,1,0,10,13,0
CCc1ccnc(/C=C/c2n[nH]c3cc(Sc4ccccc4C(=O)NC)ccc23)c1,0,0,11,0,0,77,94.5,97.3,45,34,17,0,0,17,0,4,0,27,17,0
COc1ccc(Nc2nccc(N3CCC(NC(=O)Nc4cccc(C(C)=O)c4)C3)n2)cc1 (stereo not drawn) [GSK1379731],0,0,50,0,0,0,0,40,9,30,35,0,0,0,0,0,7,0,0,0
Cl.Nc1ncnc2occ(-c3ccc(NC(=O)Nc4cc(C(F)(F)F)ccc4F)cc3)c12 [SB-707548],22,77,21,32,0,53,96.7,53,97.7,10,44,0,0,1,82,71,3,20,0,21
[2H]C([2H])(c1cccc(C(F)(F)F)c1C)n1ccn2c(=O)nc(N3CCOCC3)cc12 [GSK2336394],15,0,0,1,0,0,11,13,8,23,25,1,0,0,9,44,18,7,0,0
O=C(NCCCN1CCOCC1)c1cccc(Nc2nccc(Nc3ccc(Oc4ccccc4)cc3)n2)c1 [GW663929],0,20,29,3,0,36,11,14,11,27,95.4,0,0,15,54,0,69,6,0,51
Fc1ccc(-c2ncn(CCCN3CCOCC3)c2-c2ccccn2)cc1 [SB-211742],0,0,0,10,0,0,0,0,6,23,9,7,0,0,0,0,2,6,14,15
COc1cc2c(cc1OCCN1CCN(C)CC1)ncc1c3ccc(C#N)cc3[nH]c21,0,54,22,0,0,0,70,33,26,100,4,0,0,0,0,0,23,4,0,0
CCn1cnc2c(N)ncnc21 [GW345098],0,0,0,15,0,4,6,4,0,5,12,24,15,35,41,0,8,5,0,0
